Records with an inconclusive call do not appear. Activity calls are given as the source filed them.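 The calls were made as follows, unless noted: active = efflux inhibition above 0.42, the validation set average plus 4 SD; inconclusive = no clear call, values can overlap the other calls; inactive = the rest.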
How the values were obtained:
[1] = rapamycin-like changes in RPL19A-GFP expression – cell-based, S. cerevisiae, multiplex flow cytometry, primary screen (AID 1862; in the data active = percent of DMSO control GFP below about 86%;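 also: lower values mimic rapamycin by blocking the RPL19A rise seen in DMSO cells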); settings: S. cerevisiae RPL19A-GFP strain, flow cytometry fluorescence, 3 h; at 10 µM; stronger effect = lower value
[2] = TOR pathway GLN3 branch reporter MEP2-GFP changes – S. cerevisiae, multiplex flow cytometry, primary screen (AID 1867;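 active = GFP response, as percent of the DMSO control, above the screen-wide mean plus 3 SD, about 139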;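 also: median GFP channel fluorescence of barcode-gated MEP2-GFP cells measured by flow cytometry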); settings: S. cerevisiae MEP2-GFP strain, 3 h, at 10 µM, stronger effect = higher value, 100% means same as DMSO wells
[3] = TOR pathway RTG branch CIT2 reporter changes – S. cerevisiae, GFP fusion, multiplex flow cytometry, primary screen (AID 1870;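 active = percent response above a set limit, the screen-wide mean plus 3 SD, cut at about 130% in these data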;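 also: barcoded CIT2-GFP strain pooled with four other GFP strains with rapamycin as positive control; median GFP fluorescence per well over plate mean of DMSO wells so 100% = DMSO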); settings: S. cerevisiae CIT2-GFP expression, 3 h, at 10 µM, stronger effect = higher value
[4] = TOR pathway LAP4-GFP level changes – S. cerevisiae, multiplex flow cytometry, primary screen (AID 1873;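 active = GFP signal, as percent of the solvent control, above the screen mean plus 3 SD, about 149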); settings: S. cerevisiae LAP4-GFP expression, 3 h, at 10 µM, stronger effect = higher value
[5] = yeast AGP1-GFP level changes, GLN3 branch – cell-based, multiplex flow cytometry, S. cerevisiae, primary screen (AID 1887;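 active = GFP signal above the screen-wide mean plus 3 SD, that is over about 124.5% of the solvent control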;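 also: AGP1-GFP fusion strain of S. cerevisiae within a five-strain barcoded multiplex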); settings: 3 h, at 10 µM, stronger effect = higher value
[6] = reduced mouse 2C T cell binding to pMHC/ICAM-1 vesicles – MLPCN validation set, flow cytometry, LFA-1/ICAM-1 modulator project, pilot screen (AID 2523;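 active = response below a set limit, under 55% cells CD8-positive and vesicle-bound, and CD8 cells' 90th-percentile brightness under 279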;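 as to vesicle binding response: mean PE anti-B7-1 fluorescence of CD8+ cells relative to row control; 100% = QL9-loaded vesicles with DMSO vehicle in the same plate row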); settings: 2C mouse CD8+ T cells, at 7 µM, stronger effect = lower value; double positive events: measured here: CD8+/vesicle+ event percentage
[7] = molecular target: Integrin beta-1 (Homo sapiens) + Integrin alpha-4 (Homo sapiens) (UniProt P13612+P05556); assay: alpha4beta1 integrin LIBS antibody binding reduction – U937 cells, HUTS-21 mAb, flow cytometry, validation set, VLA-4 allosteric modulator project, pilot screen (AID 2674;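 active = inhibition above 50%, about 3 SD of the validation set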;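 also: antibody binding induced by the VLA-4 ligand LDV present at three times its Kd; 0% = LDV ligand with antibody and no compound and 100% = antibody without LDV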); settings: HUTS-21 LIBS mAb binding, at 6.7 µM, stronger effect = higher value, binding induced by LDV ligand
Integrin beta-1 (Homo sapiens) + Integrin alpha-4 (Homo sapiens), sequence (P05556 whole entry, looked up): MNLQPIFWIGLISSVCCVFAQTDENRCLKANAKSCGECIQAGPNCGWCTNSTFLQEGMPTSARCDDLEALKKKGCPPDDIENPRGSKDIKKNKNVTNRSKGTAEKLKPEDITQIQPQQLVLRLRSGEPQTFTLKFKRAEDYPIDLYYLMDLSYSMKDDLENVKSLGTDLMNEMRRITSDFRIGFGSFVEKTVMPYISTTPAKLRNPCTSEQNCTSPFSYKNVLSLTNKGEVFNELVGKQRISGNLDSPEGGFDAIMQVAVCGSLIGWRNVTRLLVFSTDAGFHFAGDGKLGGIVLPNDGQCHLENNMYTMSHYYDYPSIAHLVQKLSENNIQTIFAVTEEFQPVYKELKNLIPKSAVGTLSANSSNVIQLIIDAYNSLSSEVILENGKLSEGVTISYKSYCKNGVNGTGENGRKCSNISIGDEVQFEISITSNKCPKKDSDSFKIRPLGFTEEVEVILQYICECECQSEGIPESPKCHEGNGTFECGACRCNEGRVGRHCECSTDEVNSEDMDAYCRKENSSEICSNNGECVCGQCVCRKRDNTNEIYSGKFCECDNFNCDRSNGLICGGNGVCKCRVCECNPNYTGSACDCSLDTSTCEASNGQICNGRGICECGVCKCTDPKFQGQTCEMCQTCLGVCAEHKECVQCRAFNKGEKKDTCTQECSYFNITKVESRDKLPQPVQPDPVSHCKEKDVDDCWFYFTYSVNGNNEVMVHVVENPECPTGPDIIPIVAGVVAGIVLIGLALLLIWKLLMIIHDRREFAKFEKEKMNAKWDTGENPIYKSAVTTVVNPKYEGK
Integrin beta-1 (Homo sapiens) + Integrin alpha-4 (Homo sapiens), sequence (P13612 whole entry, looked up): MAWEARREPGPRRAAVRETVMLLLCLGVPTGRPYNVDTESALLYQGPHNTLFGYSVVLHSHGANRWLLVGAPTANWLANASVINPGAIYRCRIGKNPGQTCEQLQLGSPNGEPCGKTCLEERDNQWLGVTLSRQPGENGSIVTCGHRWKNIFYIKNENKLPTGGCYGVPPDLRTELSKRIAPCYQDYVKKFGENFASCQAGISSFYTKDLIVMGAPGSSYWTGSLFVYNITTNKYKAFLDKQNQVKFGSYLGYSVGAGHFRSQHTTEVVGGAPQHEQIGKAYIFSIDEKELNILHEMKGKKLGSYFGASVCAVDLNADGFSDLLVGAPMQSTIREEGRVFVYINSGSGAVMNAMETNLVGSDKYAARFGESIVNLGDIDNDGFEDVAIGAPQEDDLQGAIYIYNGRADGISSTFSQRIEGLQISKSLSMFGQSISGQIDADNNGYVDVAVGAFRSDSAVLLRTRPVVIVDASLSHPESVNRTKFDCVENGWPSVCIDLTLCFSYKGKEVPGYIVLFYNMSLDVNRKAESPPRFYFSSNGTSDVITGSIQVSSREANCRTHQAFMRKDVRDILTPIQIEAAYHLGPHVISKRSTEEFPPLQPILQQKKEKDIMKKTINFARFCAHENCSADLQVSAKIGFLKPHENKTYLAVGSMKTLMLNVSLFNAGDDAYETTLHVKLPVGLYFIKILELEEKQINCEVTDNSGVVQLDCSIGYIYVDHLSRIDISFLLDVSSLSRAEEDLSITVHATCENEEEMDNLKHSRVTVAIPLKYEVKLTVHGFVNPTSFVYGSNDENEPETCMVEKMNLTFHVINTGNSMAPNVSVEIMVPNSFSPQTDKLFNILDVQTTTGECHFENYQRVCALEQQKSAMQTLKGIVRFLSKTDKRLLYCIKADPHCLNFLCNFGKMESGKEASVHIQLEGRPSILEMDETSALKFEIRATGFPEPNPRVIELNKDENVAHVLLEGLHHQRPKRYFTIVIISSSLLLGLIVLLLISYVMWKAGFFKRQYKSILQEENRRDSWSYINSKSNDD

[8] = calorie-restriction mimetic ROS inhibitors, yeast – validation compound set, pilot screen (AID 2706;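 active = superoxide response below 65% of plate, a cut near 3 SD across the whole screen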;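 also: yeast exposed to compound for one week at 30 degrees C before staining; 100% = mean of all compound wells on the same plate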); settings: S. cerevisiae aging, superoxide DHE fluorescence; at 10 µM; stronger effect = lower value
[9] = molecular target: Beta-adrenergic receptor kinase 1 (Homo sapiens) (UniProt P25098); assay: GRK2 binders displacing RNA aptamer, biochemical, validation, human GRK2, bead flow cytometry (AID 488806;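 active = aptamer binding inhibition above 30%, about 3 SD of noise from non-fluorescent compounds; inactive = inhibition at or below 30%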); settings: bead-bound GRK2, FAM-aptamer displacement, at 10 µM, stronger effect = higher value
Beta-adrenergic receptor kinase 1 (Homo sapiens), sequence (P25098 whole entry, looked up): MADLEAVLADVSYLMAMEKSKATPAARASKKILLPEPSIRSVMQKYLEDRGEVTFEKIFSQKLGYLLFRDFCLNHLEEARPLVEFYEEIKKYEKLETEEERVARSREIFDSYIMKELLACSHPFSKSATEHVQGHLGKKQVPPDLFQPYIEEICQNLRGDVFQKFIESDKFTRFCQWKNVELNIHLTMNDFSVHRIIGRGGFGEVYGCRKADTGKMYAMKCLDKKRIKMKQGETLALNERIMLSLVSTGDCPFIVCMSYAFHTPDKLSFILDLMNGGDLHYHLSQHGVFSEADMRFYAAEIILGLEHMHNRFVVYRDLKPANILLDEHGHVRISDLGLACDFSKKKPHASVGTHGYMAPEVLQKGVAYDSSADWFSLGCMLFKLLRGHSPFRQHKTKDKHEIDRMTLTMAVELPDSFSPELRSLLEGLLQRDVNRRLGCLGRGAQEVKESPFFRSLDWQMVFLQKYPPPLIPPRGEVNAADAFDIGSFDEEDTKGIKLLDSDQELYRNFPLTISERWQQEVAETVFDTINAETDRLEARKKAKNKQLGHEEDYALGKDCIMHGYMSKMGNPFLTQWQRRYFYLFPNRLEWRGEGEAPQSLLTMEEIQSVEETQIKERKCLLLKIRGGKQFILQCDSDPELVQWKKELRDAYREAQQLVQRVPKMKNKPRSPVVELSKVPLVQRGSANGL

[10] = molecular target: Beta-2 adrenergic receptor (Homo sapiens) (UniProt P07550); assay: agonist-induced loss of surface beta2AR – cell-based, FAP fluorogen, flow cytometry, validation set, pilot screen (AID 504459;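 active = percent response above 42, roughly 3 SD of non-fluorescent test compounds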;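 also: agonist-driven loss of surface beta2AR via internalization measured by FAP dye flow cytometry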); settings: Am2.2-beta2AR cells, at 10 µM, stronger effect = higher value
Beta-2 adrenergic receptor (Homo sapiens), sequence (P07550 whole entry, looked up): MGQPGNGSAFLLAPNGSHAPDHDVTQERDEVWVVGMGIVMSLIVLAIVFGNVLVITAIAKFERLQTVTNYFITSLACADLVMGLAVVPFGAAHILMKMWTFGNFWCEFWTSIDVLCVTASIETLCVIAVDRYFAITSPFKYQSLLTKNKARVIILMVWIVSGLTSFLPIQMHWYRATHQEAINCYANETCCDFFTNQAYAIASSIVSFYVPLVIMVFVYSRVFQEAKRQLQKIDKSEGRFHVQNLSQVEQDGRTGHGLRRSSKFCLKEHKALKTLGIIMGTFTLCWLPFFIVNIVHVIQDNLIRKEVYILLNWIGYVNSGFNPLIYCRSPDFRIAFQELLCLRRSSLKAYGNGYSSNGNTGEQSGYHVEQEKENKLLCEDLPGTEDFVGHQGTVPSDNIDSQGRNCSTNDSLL

[11] = molecular target: AP-2 complex subunit beta (Homo sapiens) (UniProt P63010); assay: beta-arrestin/AP2 interaction blockers – biochemical, validation set, GST-AP2 beads, flow cytometry, pilot screen (AID 504541;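 active = inhibition above 54%, about 3 SD of non-fluorescent compounds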;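 also: AP2 carries R879A mutation and is captured from E. coli lysate; bead-bound FITC arrestin peptide fluorescence measuring arrestin peptide binding to AP2; 0% = DMSO wells and 100% = excess unlabeled arrestin peptide control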); settings: FITC arrestin peptide, at 10 µM, stronger effect = higher value, AP2 beta2 appendage fragment, R879A mutant
AP-2 complex subunit beta (Homo sapiens), sequence (P63010 whole entry, looked up, the tested form may be a part, one chain of several): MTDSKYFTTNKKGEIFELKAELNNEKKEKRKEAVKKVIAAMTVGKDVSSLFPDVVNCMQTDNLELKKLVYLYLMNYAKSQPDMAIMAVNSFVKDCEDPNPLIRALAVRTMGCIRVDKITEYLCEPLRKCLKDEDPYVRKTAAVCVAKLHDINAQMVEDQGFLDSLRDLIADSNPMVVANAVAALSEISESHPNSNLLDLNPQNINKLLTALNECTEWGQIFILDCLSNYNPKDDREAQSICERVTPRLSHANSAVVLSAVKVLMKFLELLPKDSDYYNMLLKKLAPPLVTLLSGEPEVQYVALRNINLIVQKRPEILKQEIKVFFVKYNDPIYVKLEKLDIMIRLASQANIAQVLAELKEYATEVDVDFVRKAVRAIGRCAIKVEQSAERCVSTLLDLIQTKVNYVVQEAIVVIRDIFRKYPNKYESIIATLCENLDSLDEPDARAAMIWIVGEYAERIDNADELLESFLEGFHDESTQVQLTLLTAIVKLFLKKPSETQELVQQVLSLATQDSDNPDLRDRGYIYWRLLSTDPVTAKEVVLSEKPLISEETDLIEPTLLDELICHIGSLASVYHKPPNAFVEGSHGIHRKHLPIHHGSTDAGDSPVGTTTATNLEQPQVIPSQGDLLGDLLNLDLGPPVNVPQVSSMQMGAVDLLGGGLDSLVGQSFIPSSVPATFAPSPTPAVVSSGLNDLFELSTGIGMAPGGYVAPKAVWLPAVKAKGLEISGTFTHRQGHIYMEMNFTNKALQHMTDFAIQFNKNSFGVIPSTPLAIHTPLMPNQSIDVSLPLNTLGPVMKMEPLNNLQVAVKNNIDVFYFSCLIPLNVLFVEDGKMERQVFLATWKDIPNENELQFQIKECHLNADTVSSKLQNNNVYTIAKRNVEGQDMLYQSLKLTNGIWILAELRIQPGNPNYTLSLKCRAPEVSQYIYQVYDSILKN

[12] = cytosolic pH regulators acting via V-ATPase – S. cerevisiae, pHLuorin, HTS validation (AID 504600; in the data active = response above about 15%;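 also: plate controls were DMSO for no effect and reference compound for full effect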); settings: V-ATPase proton transport, at 10 µM, stronger effect = higher value
[13] = system: anti-desmoglein-3 scFv antibody binding to human DSG3; assay: blockers of pathogenic pemphigus antibody–desmoglein-3 binding – biochemical, validation compound set, bead-based, flow cytometry, pilot screen (AID 588368;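 active = binding below the plate cutoff, the plate median minus 3 SD, with a reading above zero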;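 also: signal is the median channel fluorescence of bead-bound GFP antibody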); settings: Protein G beads, DSG3-Fc, scFv-GFP binding, at 10 µM, stronger effect = lower value
[14] = Nile Red efflux blockade in pump-expressing yeast – validation compound set, multiplex, phenotypic, pilot screen (AID 588506);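 also: Nile Red retained in cells so higher fluorescence means more efflux inhibition; 0 = negative control wells and 1 = enniatin B 25 µM full block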; settings: S. cerevisiae pump-expressing triplex, Nile Red efflux flow cytometry; at 10 µM; stronger effect = higher value; the pumps come from Candida albicans
[15] = molecular target: ATP-binding cassette sub-family B member 6 (Homo sapiens) (UniProt Q9NP58); assay: blockers of ABCB6-driven porphyrin uptake – K562-ABCB6 cells, flow cytometry, validation set, pilot screen (AID 588550;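 active = inhibition above the screen-wide mean plus 3 SD, about 51%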;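 also: 0% = DMSO wells and 100% = benzethonium chloride 70 µM positive control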); settings: K562-ABCB6 porphyrin accumulation, 1 h, at 10 µM, stronger effect = higher value
ATP-binding cassette sub-family B member 6 (Homo sapiens), sequence (Q9NP58 whole entry, looked up): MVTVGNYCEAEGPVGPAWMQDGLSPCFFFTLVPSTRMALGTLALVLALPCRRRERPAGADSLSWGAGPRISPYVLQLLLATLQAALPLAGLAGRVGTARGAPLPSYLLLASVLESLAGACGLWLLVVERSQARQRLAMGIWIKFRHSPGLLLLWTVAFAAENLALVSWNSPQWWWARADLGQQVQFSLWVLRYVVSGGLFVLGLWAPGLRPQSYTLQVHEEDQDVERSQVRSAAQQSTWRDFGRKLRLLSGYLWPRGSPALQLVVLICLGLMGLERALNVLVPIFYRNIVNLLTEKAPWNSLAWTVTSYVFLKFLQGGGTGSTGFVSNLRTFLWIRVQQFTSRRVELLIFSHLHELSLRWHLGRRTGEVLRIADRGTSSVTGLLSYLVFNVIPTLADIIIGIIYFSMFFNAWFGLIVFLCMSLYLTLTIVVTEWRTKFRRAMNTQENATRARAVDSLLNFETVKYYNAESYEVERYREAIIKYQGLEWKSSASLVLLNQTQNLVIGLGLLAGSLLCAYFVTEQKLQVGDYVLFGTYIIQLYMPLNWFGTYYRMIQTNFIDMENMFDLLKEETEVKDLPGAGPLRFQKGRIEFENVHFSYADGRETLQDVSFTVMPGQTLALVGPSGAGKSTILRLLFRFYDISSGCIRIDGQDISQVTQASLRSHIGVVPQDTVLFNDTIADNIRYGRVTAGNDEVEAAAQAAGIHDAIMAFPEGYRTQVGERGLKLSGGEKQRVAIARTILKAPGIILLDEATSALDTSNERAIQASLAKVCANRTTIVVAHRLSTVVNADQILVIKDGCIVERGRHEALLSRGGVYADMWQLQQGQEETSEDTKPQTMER

[16] = AML differentiation inducers, ER-HoxA9 marrow cells – cell-based, GFP/MAC1 double positive, flow cytometry, validation set, primary screen (AID 588685;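 active = differentiation response of at least 50%, scaled between solvent and reference control, from cells with both markers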;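 also: compound exposure lasts four days before antibody staining and flow analysis; 0% = DMSO wells and 100% = 5 µM fulvestrant positive control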); settings: stronger effect = higher value, normalized: vehicle 0, fulvestrant 100

SMILES	percent of DMSO control GFP [1]	GFP response vs DMSO [2]	percent response of DMSO control [3]	GFP response vs DMSO [4]	GFP response, % of DMSO [5]	double positive events [6] [%]	vesicle binding response [6]	inhibition [7]	superoxide response (% of plate) [8]	aptamer binding inhibition [9]	response [10]	inhibition [11]	response [12]	binding (% of control) [13]	efflux inhibition (fraction of control) [14]	inhibition [15]	differentiation response [16]
COc1ccc(OC)c(C(=O)c2coc3ccc(O)cc23)c1	98.7% (inactive)	109% (inactive)	94.4% (inactive)	146% (inactive)	109% (inactive)	63.7	192% (inactive)	-2.82% (inactive)	88.2% (inactive)	2% (inactive)	-29.6% (inactive)	-14.6% (inactive)	4.67% (inactive)	103% (inactive)	-0.04 (inactive)	0% (inactive)	0.92% (inactive)
CC(=O)N1CCN(c2ccc(OC[C@H]3CO[C@](Cn4ccnc4)(c4ccc(Cl)cc4Cl)O3)cc2)CC1	105% (inactive)	108% (inactive)	111% (inactive)	109% (inactive)	111% (inactive)	63.3	188% (inactive)	4.27% (inactive)	100% (inactive)	-2% (inactive)	0.01% (inactive)	6.3% (inactive)	-2.33% (inactive)	98.1% (inactive)	0.59 (active)	-9% (inactive)	-10.4% (inactive)
CC12CN3CC(C)(CN(C1)C3c1ccc(Cl)cc1Cl)C2=O (stereo not drawn)	103% (inactive)	98.3% (inactive)	112% (inactive)	94.7% (inactive)	104% (inactive)	67.5	387% (inactive)	5.77% (inactive)	98.9% (inactive)	4% (inactive)	-10.5% (inactive)	-0.61% (inactive)	-0.6% (inactive)	95.1% (inactive)	-0.01 (inactive)	-3% (inactive)	-8.55% (inactive)
Cc1cccc2c(=O)n3c(nc12)CCCCC3	99.3% (inactive)	101% (inactive)	97.6% (inactive)	119% (inactive)	104% (inactive)	57	172% (inactive)	-14.5% (inactive)	105% (inactive)	-3% (inactive)	-4.11% (inactive)	-3.62% (inactive)	0.7% (inactive)	105% (inactive)	-0.41 (inactive)	2% (inactive)	36.4% (inactive)
Cc1ccc2c(c1)c(=O)c1c3n2CCN(C(=O)CCl)C3CC1 (stereo not drawn)	96.3% (inactive)	102% (inactive)	97% (inactive)	106% (inactive)	111% (inactive)	58.2	198% (inactive)	-10.5% (inactive)	108% (inactive)	18% (inactive)	-25.7% (inactive)	20.6% (inactive)	-19.6% (inactive)	96.7% (inactive)	0.46 (active)	1% (inactive)	0.92% (inactive)
OCC1CCN(Cc2cn(Cc3ccccc3)nc2-c2cc3ccccc3o2)CC1	106% (inactive)	97.2% (inactive)	97.8% (inactive)	79.5% (inactive)	102% (inactive)	60.9	203% (inactive)	18.2% (inactive)	99.1% (inactive)	-3% (inactive)	21% (inactive)	5.6% (inactive)	-6.29% (inactive)	98.5% (inactive)	0.52 (active)	20% (inactive)	10% (inactive)
COc1ccc(C2OC[C@H]3O[C@H](O)[C@H](NC(C)=O)[C@@H](O)[C@@H]3O2)cc1 (stereo partly drawn)	99.8% (inactive)	106% (inactive)	97.6% (inactive)	95.9% (inactive)	97.5% (inactive)	76.5	135% (inactive)	6.95% (inactive)	98.6% (inactive)	0% (inactive)	8.93% (inactive)	6.9% (inactive)	4.88% (inactive)	95.3% (inactive)	-0.04 (inactive)	12% (inactive)	-4.57% (inactive)
CC(C)CCc1noc(CN2CCC(CCN3CCCC3=O)CC2)n1	98.3% (inactive)	101% (inactive)	105% (inactive)	99.1% (inactive)	102% (inactive)	62.1	188% (inactive)	23% (inactive)	97.3% (inactive)	-3% (inactive)	-4.37% (inactive)	32.4% (inactive)	-4.25% (inactive)	95.1% (inactive)	-0.39 (inactive)	-3% (inactive)	-13.3% (inactive)
Cc1ccc(C)c(OCCCC(C)(C)C(=O)O)c1	98% (inactive)	97.2% (inactive)	95.4% (inactive)	122% (inactive)	89.6% (inactive)	62.8	203% (inactive)	-0.45% (inactive)	104% (inactive)	4% (inactive)	-7.3% (inactive)	-6.6% (inactive)	4.38% (inactive)	96.4% (inactive)	0.05 (inactive)	10% (inactive)	6.11% (inactive)
